Assay outcomes deposited in PubChem by several laboratories.
Hits are enriched below; roughly 32% of the tested compounds scored in any of these assays.
CYP2C9 inhib = blockers of cytochrome P450 2C9 activity – biochemical, luminescence, ADME assay, primary screen; P11712; CYP2C9 Supersomes, luciferin-H conversion; inhibition, % at 5 µM; 20% of 96,000 active;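 active means blocking of liver enzyme CYP2C9 beyond about 50% at 5 µM, limit read from the data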
Target sequence (P11712 whole entry, looked up): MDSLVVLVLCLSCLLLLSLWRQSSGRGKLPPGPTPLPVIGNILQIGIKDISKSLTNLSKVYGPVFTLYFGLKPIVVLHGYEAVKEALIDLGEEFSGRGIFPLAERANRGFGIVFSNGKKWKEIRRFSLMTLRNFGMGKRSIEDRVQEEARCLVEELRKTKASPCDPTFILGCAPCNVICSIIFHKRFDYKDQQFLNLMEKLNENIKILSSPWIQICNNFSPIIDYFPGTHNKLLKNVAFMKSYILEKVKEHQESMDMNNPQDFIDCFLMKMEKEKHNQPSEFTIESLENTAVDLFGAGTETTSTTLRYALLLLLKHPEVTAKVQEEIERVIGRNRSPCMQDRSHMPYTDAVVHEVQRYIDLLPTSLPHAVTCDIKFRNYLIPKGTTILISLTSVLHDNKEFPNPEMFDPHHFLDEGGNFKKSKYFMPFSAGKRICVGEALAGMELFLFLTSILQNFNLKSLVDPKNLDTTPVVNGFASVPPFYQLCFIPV
CYP2C9 activ = human CYP2C9 activators, primary screen, biochemical, luminescence; recombinant CYP2C9, luciferin-H conversion; stronger effect = higher value; factor 1 = untreated enzyme, 0 = blocked; activation factor at 5 µM; 1.4% of 96,000 active; AID 1024, 2008;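 active means activation factor of 2 or more for CYP2C9 at a 5 µM dose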;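 further: 0 = sulfaphenazole-blocked wells and 1 = vehicle-only wells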
CYP2C19 inhib = blockers of cytochrome P450 2C19 activity – biochemical, luminescence, ADME assay, primary screen; P33261; CYP2C19 Supersomes, luciferin-H EGE luminescence, 30 min; inhibition, % at 5 µM; 21% of 96,000 active; AID 778, 2007;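 active means CYP2C19 inhibition above a set limit at 5 µM in the primary screen, cut at about 50% in these data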;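 further: plate controls were negative control wells for no effect and 2.5 mM tranylcypromine positive control for full effect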
PostGolgi yeast = phenotypic screen on post-Golgi transport, primary screen | post-Golgi transport phenotypic cell assay | inhibition, % at 10 µM | 0.9% of 98,000 active;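 further: yeast cells grown in 1536-well plates; yeast grown about 18 h at 30C before absorbance read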
CYP2C19 activ = human CYP2C19 activators, primary screen, biochemical, luminescence; 96,000 tested, under 10 active; recombinant CYP2C19, luciferin-H EGE luminescence; stronger effect = higher value; 0 = fully inhibited enzyme, 1 = untreated enzyme; activation factor at 5 µM; Cytochrome P450 2C19 (Homo sapiens), P33261; AID 1025, 2008;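 active means activation factor of at least 2 at 5 µM in the primary screen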;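 further: 0 = wells with 2.5 mM tranylcypromine and 1 = vehicle-only wells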
PostGolgi ctrl = growth inhibition of yeast control strain, primary screen, counter-screen for post-Golgi transport modulator project. efflux-deficient yeast background strain, growth absorbance A615, 16 h. inhibition, % at 10 µM. 5% of 98,000 active. AID 738, 2007
Numbers without * were called inactive. Unless noted, no stated cut-off is given here; in the data, active means inhibition above about 30%; inactive means the rest.

Screening COc1ccc(C2C(C#N)=C(N)N(Nc3ccccc3)C3=C2C(=O)CC(C)(C)C3)cc1C (stereo not given) returned CYP2C9 inhib 2, CYP2C9 activ 1, CYP2C19 inhib 17, PostGolgi yeast 5, CYP2C19 activ 0.8 and PostGolgi ctrl 9.
Screening Fc1ccccc1Cn1nnc2c(NCc3ccccn3)ncnc21 returned CYP2C9 inhib -179, CYP2C9 activ 2.8*, CYP2C19 inhib 31, PostGolgi yeast -5, CYP2C19 activ 0.7 and PostGolgi ctrl 10.
CCOC(=O)C1=C(C)OC(N)=C(C(=O)OCC)C1c1cccnc1 (stereo not given) was read as CYP2C9 inhib 96*, CYP2C9 activ 0, CYP2C19 inhib 92*, PostGolgi yeast -1, CYP2C19 activ 0.1 and PostGolgi ctrl 5.
O=C(NCc1cccnc1)c1ccc(CS(=O)(=O)Cc2ccc(Cl)cc2)o1 was read as CYP2C9 inhib 65*, CYP2C9 activ 0.3, CYP2C19 inhib 100*, PostGolgi yeast 0, CYP2C19 activ 0 and PostGolgi ctrl 5.
`COCCNCCCCOc1c(Cl)cc(C)cc1Br` gave CYP2C9 inhib -8, CYP2C9 activ 1.1, CYP2C19 inhib 17, PostGolgi yeast 17, CYP2C19 activ 0.8 and PostGolgi ctrl -4.
For CC(C)CN(CCNC(=O)CC1Oc2ccccc2NC1=O)CC(C)C (stereo not given) the results were CYP2C9 inhib -4, CYP2C9 activ 1, CYP2C19 inhib 17, PostGolgi yeast -6, CYP2C19 activ 0.8 and PostGolgi ctrl 6.
CC(=O)OC1(C(F)(F)F)Oc2ccccc2NC1=O (stereo not given) was read as CYP2C9 inhib 16, CYP2C9 activ 0.8, CYP2C19 inhib 53*, PostGolgi yeast 13, CYP2C19 activ 0.5 and PostGolgi ctrl 44*.
CN(Cc1ccccc1)S(=O)(=O)c1ccc(NS(=O)(=O)Cc2ccccc2)cc1 was read as CYP2C9 inhib 94*, CYP2C9 activ 0.1, CYP2C19 inhib 94*, PostGolgi yeast 1, CYP2C19 activ 0.1 and PostGolgi ctrl 10.
For Clc1ccc2[nH]c3c(c2c1)CCc1cn[nH]c1-3 the results were CYP2C9 inhib 55*, CYP2C9 activ 0.5, CYP2C19 inhib 18, PostGolgi yeast 74*, CYP2C19 activ 0.8 and PostGolgi ctrl 57*.
Screening Cc1csc(NC(=O)CSCC(=O)Nc2ccccc2)n1 returned CYP2C9 inhib 57*, CYP2C9 activ 0.4, CYP2C19 inhib 50, PostGolgi yeast 6, CYP2C19 activ 0.5 and PostGolgi ctrl 22.
Screening COCCNC(=O)CSc1nc2ccc(N3CCOCC3)cc2c(=O)n1CCc1ccccc1 returned CYP2C9 inhib 64*, CYP2C9 activ 0.4, CYP2C19 inhib 61*, PostGolgi yeast 2, CYP2C19 activ 0.4 and PostGolgi ctrl 9.
For Cc1nn(-c2ccccc2)c(C)c1C(=O)OCC(=O)N1c2ccccc2NC(=O)C1(C)C the results were CYP2C9 inhib 46, CYP2C9 activ 0.5, CYP2C19 inhib 25, PostGolgi yeast -8, CYP2C19 activ 0.7 and PostGolgi ctrl 0.
`CS(=O)(=O)N(CCc1ccccc1)CC(=O)N1CCN(c2ccccc2F)CC1` gave CYP2C9 inhib 27, CYP2C9 activ 0.7, CYP2C19 inhib 22, PostGolgi yeast 2, CYP2C19 activ 0.8 and PostGolgi ctrl -4.
`Cc1cc(O)c(C(C)C)cc1NC(=O)c1cccc(Cl)c1` gave CYP2C9 inhib 56*, CYP2C9 activ 0.4, CYP2C19 inhib 60*, PostGolgi yeast -1, CYP2C19 activ 0.4 and PostGolgi ctrl 12.
`CC(C)(C)c1cn(-c2ccccc2)c(=S)[nH]1` gave CYP2C9 inhib 9, CYP2C9 activ 0.9, CYP2C19 inhib 45, PostGolgi yeast -2, CYP2C19 activ 0.6 and PostGolgi ctrl 0.
O=C(O)CCCNC(=O)c1cncc(Br)c1 was read as CYP2C9 inhib 3, CYP2C9 activ 1, CYP2C19 inhib 3, PostGolgi yeast 1, CYP2C19 activ 1 and PostGolgi ctrl 4.
Screening COc1ccccc1N1CCN(C(=O)c2cc(-c3cccs3)on2)CC1 returned PostGolgi yeast 11 and PostGolgi ctrl 50*.
For CCOc1ccc2cc(/C=C/C(=O)c3ccco3)c(Cl)nc2c1 the results were CYP2C9 inhib 25, CYP2C9 activ 0.7, CYP2C19 inhib 18, PostGolgi yeast 11, CYP2C19 activ 0.8 and PostGolgi ctrl 19.
CC(=NCCN1CCOCC1)C1=C(O)c2ccccc2C1=O was read as CYP2C9 inhib 34, CYP2C9 activ 0.7, CYP2C19 inhib 3, PostGolgi yeast -5, CYP2C19 activ 1 and PostGolgi ctrl -3.
Screening COc1ccccc1C(=O)N1CCN(Cc2ccc3c(c2)OCO3)CC1 returned PostGolgi yeast 1 and PostGolgi ctrl -2.
CC(C(=O)Nc1cccc([N+](=O)[O-])c1)n1nnc2ccccc21 (stereo not given) was read as CYP2C9 inhib 79*, CYP2C9 activ 0.2, CYP2C19 inhib 53*, PostGolgi yeast -1, CYP2C19 activ 0.5 and PostGolgi ctrl 2.
Cc1ccc(-n2c(Cc3cccs3)nnc2SCC(=O)Nc2ccc(F)c(F)c2)cc1 was read as CYP2C9 inhib 14, CYP2C9 activ 0.9, CYP2C19 inhib -13, PostGolgi yeast 4, CYP2C19 activ 1.1 and PostGolgi ctrl 14.
Screening Cc1ccccc1CS(=O)(=O)CCC(=O)N1CCN(c2ccc(N3CCOCC3)nn2)CC1 returned CYP2C9 inhib -10, CYP2C9 activ 1.1, CYP2C19 inhib -8, PostGolgi yeast 3, CYP2C19 activ 1.1 and PostGolgi ctrl 6.
Screening COc1ccc(S(=O)(=O)NCCSCc2ccco2)cc1Cl returned CYP2C9 inhib -106, CYP2C9 activ 2.1*, CYP2C19 inhib 95*, PostGolgi yeast 3, CYP2C19 activ 0.1 and PostGolgi ctrl -3.
`Cc1ccccc1NC(C)C(=O)N/N=C/c1ccccc1OCc1cccc(Br)c1` (stereo not given) gave CYP2C9 inhib 76*, CYP2C9 activ 0.2, CYP2C19 inhib 48, PostGolgi yeast -3, CYP2C19 activ 0.5 and PostGolgi ctrl 8.
For CN(Cc1ccccc1)S(=O)(=O)c1ccc(Cl)nc1 the results were CYP2C9 inhib 17, CYP2C9 activ 0.8, CYP2C19 inhib 70*, PostGolgi yeast 5, CYP2C19 activ 0.3 and PostGolgi ctrl 5.
`CCn1c(SCC(N)=O)nc2sc3c(c2c1=O)CCCC3` gave CYP2C9 inhib 55*, CYP2C9 activ 0.4, CYP2C19 inhib 14, PostGolgi yeast -3, CYP2C19 activ 0.9 and PostGolgi ctrl 9.
`CCCC(=O)Nc1nc2ccc(NC(=O)c3ccc(Br)o3)cc2s1` gave CYP2C9 inhib 29, CYP2C9 activ 0.7, CYP2C19 inhib 42, PostGolgi yeast -4, CYP2C19 activ 0.6 and PostGolgi ctrl 41*.
